Bioassay records as filed in PubChem BioAssay.
Pf growth 96h: Primary qHTS for delayed death inhibitors of the malarial parasite plastid, 96 hour incubation; P. falciparum luciferase reporter growth, 96 h; Potency, µM (highest dose often 28.7 µM), usual class: inhibitors; 320,000 tested, 6.9% active
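96 h incubation, 37 C, 5% CO2, of luciferase-reporter P. falciparum-infected RBCs (2% hematocrit, 0.05% parasitemia final) with test compounds; endpoint luminescence.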
HCV inh: qHTS Assay for Inhibitors of Hepatitis C Virus (HCV); Huh7.5.1 HCVcc-Cre infection, luciferase reporter, 44 h; Potency, µM (series often up to 41.8 µM), actives largely listed as inhibitors; 340,000 tested, 3.4% active; AID 651820, 2012
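After 44 h co-culture of compound, cells and HCVcc-Cre (~0.5 moi), substrate is added for 15 min at room temperature and luciferase measured over 15 sec. Cells were seeded at 1,000/well and pre-cultured 4 h.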
Shiga toxin inh: A qHTS for Small Molecule Inhibitors of Shiga Toxin. Vero cells, Shiga toxin protein synthesis inhibition reporter. inhibition, % at 38.7 µM. 290,000 tested, 9.2% active. AID 2315, 2010; in the data active = inhibition mostly above about 28%, no sharp cut-off; inactive = mostly below about 43%
Pf growth 48h: Primary qHTS for delayed death inhibitors of the malarial parasite plastid, 48 hour incubation; P. falciparum luciferase growth in erythrocytes, 48 h; Potency, µM (series often up to 28.7 µM), actives largely listed as inhibitors; 310,000 tested, 5.9% active; AID 504832, 2011
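Firefly luciferase activity from engineered P. falciparum reports growth; inhibitors lower the luminescent signal. Cultures contained 2% hematocrit erythrocytes at 0.1% final parasitemia.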
AMA1 RON2 block: qHTS for Inhibitors of AMA1-RON; Towards Development of Antimalarial Drug Lead: Primary Screen. Potency, µM (highest dose often 58.2 µM), usual class: inhibitors. Plasmodium falciparum AMA1 (3D7) - RON2 peptide interaction. AlphaScreen AMA1-biotinylated RON2 peptide binding. 360,000 tested, 0.2% active; note: nearly all actives have a fitted effect of over 45% in size
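AMA1 (3D7) with his tag at 25 nM final met compounds first, then biotinylated RON2 peptide at 25 nM; detection used donor plus acceptor beads, 10 µg/mL apiece, read by AlphaScreen after 30 min at room temperature.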
CHX counter: Cycloheximide Counterscreen for Small Molecule Inhibitors of Shiga Toxin | cell reporter, cycloheximide protein synthesis inhibition counterscreen | max response, % | 300,000 tested, 12% active | AID 2314, 2010; in the data active = max response mostly above about 13%, no sharp cut-off; inactive = mostly below about 14%; note: read at 38.3 µM for the half of the compounds with a filed dose
Hits are given with their value; n = inactive; u = inconclusive; x = no result shown; [ ] = remark or other dose. Shown are actives, neighbours in structure and some others; about 21% of the full set was active somewhere. Unless noted, calls come from the whole dose curve; as a rule, active = well fitted curve in the direction sought with a large enough effect; inconclusive = small, poorly fitted or top-dose-only effect, or another doubt; inactive = no such curve, though single readings can be large; an effect the other way counts as inactive or inconclusive.

SMILES | Pf growth 96h | HCV inh | Shiga toxin inh | Pf growth 48h | AMA1 RON2 block | CHX counter
Cc1cc(C)nc(NC(=NCCc2c[nH]c3ccccc23)NC(=O)c2ccco2)n1 | 5.9µM | u | n | 6.6µM | n | n
Cc1ccc(S(=O)(=O)N2C[C@H]3C(=O)C[C@@H](c4cccs4)N(S(=O)(=O)c4ccc(C)cc4)[C@H]3C[C@H]2c2ccccc2)cc1 | x | x | x | x | n | x
COc1ccc(CNC(=O)[C@@H](NC(=O)C2CCN(S(=O)(=O)c3ccc(C)cc3)CC2)C(C)C)cc1OC | u | n | n | n | n | n
Cc1ccc(NC(=O)C2CCCN2C(=O)OCc2ccccc2)cc1F (stereo unspecified) | u | u | n | n | n | n
Cc1cc(C)c(NC(=O)CC(=O)c2ccccc2)c(Cl)c1 | n | n | 65 | n | n | 22
COc1ccc(CCNC(=O)CC(=O)N/N=C\c2ccc(OCC(N)=O)cc2)cc1OC | x | x | x | x | n | x
COc1ccc(OC)c(/C=N/NC(=O)c2cc3c(OC)cc(OC)cc3[nH]2)c1 | u | 25µM | n | u | n | n
Clc1ccc2c(NCc3cccs3)ncnc2c1 | n | u | n | x | n | n
O=C(/C=C/[C@H]1O[C@@H](n2cnc3c(NC(=O)c4ccccc4)ncnc32)[C@H](O)[C@@H]1O)N[C@@H](CO)Cc1c[nH]c2ccccc12 | x | x | x | x | n | x
O=C(O)C=C1CCN(c2ncc(C(F)(F)F)cc2Cl)CC1 | u | n | n | n | n | 26
Cc1c(/C=N/O)sc2ccccc12 | n | n | n | u | n | n
Nc1ncnc2c1ncn2[C@@H]1O[C@H](CNC(=O)[C@@H]2CCC(=O)N2)[C@@H](O)[C@H]1O | x | n | x | x | n | x
CCOc1cc(/C=N\NC(=O)CN2CCOCC2)ccc1OCc1ccc(F)cc1 | 12µM | n | n | 9.3µM | n | n
O=C(NCCc1ccccc1)c1ccc(CS(=O)(=O)c2ccc(Br)cc2)o1 | 4.1µM | n | n | n | n | n
O=C1Nc2ccc(NS(=O)(=O)c3cccs3)c3cccc1c23 | 10µM | n | n | n | n | n
Cc1ccc(CNCC(O)(c2ccc(F)cc2)c2ccc(F)cc2)cc1 | 4.7µM | n | n | u | n | n
CN(CCOc1ccccc1)C(=O)C1CCC(=O)N(CCc2ccc(Cl)cc2)C1 (stereo unspecified) | n | x | 87.2 | n | n | 46.5
COc1ccc(C(=O)Nc2ccnn2C2CCN(C(=O)c3cnsn3)CC2)cc1 | n | x | n | n | n | 20.1
CCN(CC(=O)Nc1cc(Cl)ccc1C)C(=O)Cc1sc(C)nc1-c1ccc(F)cc1 | 4.7µM | n[8.37 µM] | x | u | n | x
Cn1c(S(=O)(=O)Cc2ccc(Cl)cc2)nc2ccccc21 | n | n | n | u | n | n
OC[C@@H]1CN(Cc2ccc(F)cc2)C[C@H](n2cnc3c(N4CCCC4)ncnc32)O1 | x | x | x | x | n | x
Cc1c(NS(=O)(=O)c2cccs2)cccc1-c1nc2cccnc2s1 | n | u | n | n | n | 24
Cc1nn(C2CCS(=O)(=O)C2)c(C)c1C=O (stereo unspecified) | n | n | n | n | n | n
C=CC[C@H](CC(=O)N(CCO)Cc1ccccc1)C(=O)NC[C@@H](OC(=O)[C@@H](CC=C)Cc1ccc(F)cc1)c1ccccc1 | x | 7.9µM | x | x | n | x
CC(C)(C)C(=O)N1CCN(c2ccc(NC(=O)c3ccc4c(c3)OCCO4)cc2)CC1 | n | 10µM | n | u | n | n
SMILES | Pf growth 96h | HCV inh | Shiga toxin inh | Pf growth 48h | AMA1 RON2 block | CHX counter
O=C(NCc1ccco1)c1cccc(Br)c1 | u | n | x | n | n | n
O=C1CCN(Cl)C(=O)N1Cl | x | x | x | x | n | x
Cc1oc(-c2ccc(Cl)cc2)nc1CS(=O)CC(=O)NC1CCCC1 (stereo unspecified) | u | n | n | n | n | n
COc1cccc(C(=O)OCC(=O)Nc2cc(C)on2)c1OC | x | n | x | x | n | x
Cc1nc2ccccc2[nH]c1=O | n | n | n | n | n | n
O=C(c1ccc2oc(Cc3ccc(Cl)cc3)nc2c1)N1CCCCC1CCO (stereo unspecified) | u | n | n | n | n | n
CCCCCn1c(=O)c(C(=O)Nc2ccccc2S(N)(=O)=O)c(O)c2ccccc21 | n | u | 84.3 | n | n | 17.5
COc1ccc(/C=N/N=C/c2ccc(OC)c(OC)c2)cc1OC | n | n | n | 3.7µM | n | n
Cc1cc2sc3ccccc3c(=O)c2c(C)c1O | n | u | 85 | u | n | 71
